Measurements: ChEMBL document CHEMBL4513146, “CO-ADD screening of Karazin Kharkiv National University (Ukraine) compounds”
Potency and affinity values are given separately.

Tests used:
[1] = tested on: Staphylococcus aureus; conditions: Concentration 32 ug.mL-1;; ASSAY_TEST Inhibition of Bacterial Growth; detection method Absorption (OD600); MEDIA CAMHB; plate type 384well; NBS; CORNING #3640; time 18 hr
[2] = tested on: Escherichia coli; conditions: Concentration 32 ug.mL-1;; ASSAY_TEST Inhibition of Bacterial Growth; detection method Absorption (OD600); MEDIA CAMHB; plate type 384well; NBS; CORNING #3640; time 18 hr

Row | SMILES | Inhibition [1] [%] | Inhibition [2] [%]
1 | O=C(CSc1nnc2c(=O)n(-c3cccc(F)c3)ccn12)Nc1ccc(Br)cc1 | 17.12 | -2.48
2 | COc1ccccc1N1CCN(C(=O)CSc2nc3ccccc3n3c(C(C)C)nnc23)CC1 | 1.01 | 3.41
3 | COc1ccc(CNC(=O)Cn2nc3c(Oc4ccccc4C)nccn3c2=O)cc1 | 1.68 | -7.69
4 | COc1ccc(NC(=O)Cn2c(=O)c3nnc(C(C)C)n3c3ccccc32)cc1 | 4.5 | -6.7
5 | CC(C)Cn1c(=O)c2sccc2n2c(=O)n(Cc3ccc(Cl)cc3)nc12 | -2.34 | 0.89
6 | O=c1n(Cc2cccc(C(F)(F)F)c2)nc2ccc(S(=O)(=O)N3CCCC3)cn12 | 14.07 | -1.1
7 | Cc1ccc(-c2cc3c4nnc(SCC(=O)Nc5cccc(Br)c5)n4ccn3n2)cc1 | 5.15 | -4.56
8 | CC(=O)c1ccc(NC(=O)Cn2c(=O)c3nnc(C(C)C)n3c3ccccc32)cc1 | 5.44 | -3.86
9 | Cc1cccc(C)c1NC(=O)Cn1nc2c(N3CCSCC3)nc3ccccc3n2c1=O | -9.27 | -7.41
10 | Cc1ccc(-n2ccn3c(SCC#N)nnc3c2=O)cc1C | 11.84 | -4.03
11 | CCCCOc1ccc(-c2cc3c4nnc(SCC(=O)NCc5ccc(C)cc5)n4ccn3n2)cc1 | 2.78 | -5.47
